Laboratory results as given in ChEMBL document CHEMBL1961873, “Compounds: GSK PKIS; Assays: Nanosyn kinase panel” (2012).

What was measured:
[1] = target: Mitogen-activated protein kinase kinase kinase kinase 4 (Homo sapiens) (UniProt O95819); conditions: at 1 µM;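 also: reported figure is an averaged inhibition value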
[2] = target: Dual specificity mitogen-activated protein kinase kinase 1 (Homo sapiens) (UniProt Q02750); conditions: at 0.1 µM
[3] = target: Dual specificity mitogen-activated protein kinase kinase 1 (Homo sapiens) (UniProt Q02750); conditions: at 1 µM
[4] = target: Misshapen-like kinase 1 (Homo sapiens) (UniProt Q8N4C8); conditions: at 0.1 µM
[5] = target: Misshapen-like kinase 1 (Homo sapiens) (UniProt Q8N4C8); conditions: at 1 µM
[6] = target: T1, Serine/threonine-protein kinase 4 (Homo sapiens) (UniProt Q13043); conditions: at 0.1 µM
T1 sequence (whole entry): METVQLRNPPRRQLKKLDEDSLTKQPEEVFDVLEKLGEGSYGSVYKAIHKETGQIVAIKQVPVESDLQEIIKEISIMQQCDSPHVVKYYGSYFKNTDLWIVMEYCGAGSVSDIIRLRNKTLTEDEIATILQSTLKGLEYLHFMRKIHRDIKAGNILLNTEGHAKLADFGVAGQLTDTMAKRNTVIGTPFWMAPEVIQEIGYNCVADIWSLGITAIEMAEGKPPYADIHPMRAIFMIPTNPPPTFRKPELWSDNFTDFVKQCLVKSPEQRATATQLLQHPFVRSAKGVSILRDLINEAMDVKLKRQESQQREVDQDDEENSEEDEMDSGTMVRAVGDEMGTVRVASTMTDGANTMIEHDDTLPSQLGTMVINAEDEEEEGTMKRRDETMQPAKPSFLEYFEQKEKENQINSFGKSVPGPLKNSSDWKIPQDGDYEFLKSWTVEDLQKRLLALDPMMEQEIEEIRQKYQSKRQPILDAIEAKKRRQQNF

[7] = target: T1, Serine/threonine-protein kinase 4 (Homo sapiens); conditions: at 1 µM
[8] = target: T2, Serine/threonine-protein kinase 3 (Homo sapiens) (UniProt Q13188); conditions: at 0.1 µM
T2 sequence (whole entry): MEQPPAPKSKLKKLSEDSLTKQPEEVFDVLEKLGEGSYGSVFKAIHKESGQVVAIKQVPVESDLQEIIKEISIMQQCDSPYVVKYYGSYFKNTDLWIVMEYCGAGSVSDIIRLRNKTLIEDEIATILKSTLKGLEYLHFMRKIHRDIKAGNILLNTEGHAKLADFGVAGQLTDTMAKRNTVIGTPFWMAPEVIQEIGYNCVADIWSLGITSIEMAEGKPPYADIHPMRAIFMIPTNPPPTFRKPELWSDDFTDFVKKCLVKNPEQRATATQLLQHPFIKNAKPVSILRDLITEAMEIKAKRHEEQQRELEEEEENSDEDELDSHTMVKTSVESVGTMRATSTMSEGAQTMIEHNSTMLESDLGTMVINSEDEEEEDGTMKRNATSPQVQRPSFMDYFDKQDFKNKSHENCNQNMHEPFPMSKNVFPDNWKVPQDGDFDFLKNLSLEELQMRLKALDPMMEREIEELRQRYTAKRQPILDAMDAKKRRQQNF

[9] = target: T2, Serine/threonine-protein kinase 3 (Homo sapiens); conditions: at 1 µM
[10] = target: Serine/threonine-protein kinase 26 (Homo sapiens) (UniProt Q9P289); conditions: at 0.1 µM
Serine/threonine-protein kinase 26 (Homo sapiens), sequence (Q9P289 2-416 limits assumed): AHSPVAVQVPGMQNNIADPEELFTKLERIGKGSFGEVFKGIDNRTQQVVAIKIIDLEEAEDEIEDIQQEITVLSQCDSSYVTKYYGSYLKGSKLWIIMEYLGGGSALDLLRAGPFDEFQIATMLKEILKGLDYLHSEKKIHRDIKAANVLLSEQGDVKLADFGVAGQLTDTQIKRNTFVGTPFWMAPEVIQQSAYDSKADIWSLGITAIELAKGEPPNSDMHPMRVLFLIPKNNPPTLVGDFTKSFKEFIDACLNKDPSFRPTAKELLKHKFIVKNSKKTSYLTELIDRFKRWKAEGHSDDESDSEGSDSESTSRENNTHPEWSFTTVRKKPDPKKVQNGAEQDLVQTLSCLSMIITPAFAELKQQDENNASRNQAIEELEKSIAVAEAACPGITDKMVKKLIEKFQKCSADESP

Mitogen-activated protein kinase kinase kinase kinase 4 (Homo sapiens), sequence (O95819 2-1239 limits assumed): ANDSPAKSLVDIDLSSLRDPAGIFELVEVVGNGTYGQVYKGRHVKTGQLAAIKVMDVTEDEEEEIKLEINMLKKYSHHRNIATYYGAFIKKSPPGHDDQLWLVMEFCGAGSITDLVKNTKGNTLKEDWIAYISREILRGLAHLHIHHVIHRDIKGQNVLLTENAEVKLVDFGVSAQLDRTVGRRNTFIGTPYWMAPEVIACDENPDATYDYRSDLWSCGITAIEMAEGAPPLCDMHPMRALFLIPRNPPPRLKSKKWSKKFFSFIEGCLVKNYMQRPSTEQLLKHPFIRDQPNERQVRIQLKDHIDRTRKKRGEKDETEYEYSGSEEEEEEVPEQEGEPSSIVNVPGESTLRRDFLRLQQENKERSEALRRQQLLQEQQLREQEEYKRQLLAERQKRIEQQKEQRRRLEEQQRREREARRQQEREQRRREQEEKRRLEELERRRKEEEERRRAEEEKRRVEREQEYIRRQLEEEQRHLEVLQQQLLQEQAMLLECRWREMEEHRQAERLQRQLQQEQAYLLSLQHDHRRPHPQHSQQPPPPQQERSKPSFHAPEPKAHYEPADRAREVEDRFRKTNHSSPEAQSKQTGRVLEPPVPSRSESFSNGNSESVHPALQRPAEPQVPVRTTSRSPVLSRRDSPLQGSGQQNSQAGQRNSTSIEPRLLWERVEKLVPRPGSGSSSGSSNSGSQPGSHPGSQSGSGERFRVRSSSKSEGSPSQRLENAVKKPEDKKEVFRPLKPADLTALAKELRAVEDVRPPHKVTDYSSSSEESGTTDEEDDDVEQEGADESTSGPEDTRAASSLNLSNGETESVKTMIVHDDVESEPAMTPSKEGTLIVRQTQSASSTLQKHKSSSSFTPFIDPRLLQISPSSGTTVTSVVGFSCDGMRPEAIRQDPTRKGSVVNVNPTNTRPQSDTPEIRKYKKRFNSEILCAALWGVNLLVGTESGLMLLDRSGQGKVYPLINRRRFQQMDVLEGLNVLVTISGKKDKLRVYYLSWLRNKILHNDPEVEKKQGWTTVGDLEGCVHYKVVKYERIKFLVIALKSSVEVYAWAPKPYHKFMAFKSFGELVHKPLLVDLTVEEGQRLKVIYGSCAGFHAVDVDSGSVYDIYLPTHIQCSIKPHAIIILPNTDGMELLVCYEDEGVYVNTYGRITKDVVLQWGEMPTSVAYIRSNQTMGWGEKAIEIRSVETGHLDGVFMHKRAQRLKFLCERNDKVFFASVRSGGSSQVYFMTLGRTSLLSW
Misshapen-like kinase 1 (Homo sapiens), sequence (Q8N4C8 whole entry, looked up): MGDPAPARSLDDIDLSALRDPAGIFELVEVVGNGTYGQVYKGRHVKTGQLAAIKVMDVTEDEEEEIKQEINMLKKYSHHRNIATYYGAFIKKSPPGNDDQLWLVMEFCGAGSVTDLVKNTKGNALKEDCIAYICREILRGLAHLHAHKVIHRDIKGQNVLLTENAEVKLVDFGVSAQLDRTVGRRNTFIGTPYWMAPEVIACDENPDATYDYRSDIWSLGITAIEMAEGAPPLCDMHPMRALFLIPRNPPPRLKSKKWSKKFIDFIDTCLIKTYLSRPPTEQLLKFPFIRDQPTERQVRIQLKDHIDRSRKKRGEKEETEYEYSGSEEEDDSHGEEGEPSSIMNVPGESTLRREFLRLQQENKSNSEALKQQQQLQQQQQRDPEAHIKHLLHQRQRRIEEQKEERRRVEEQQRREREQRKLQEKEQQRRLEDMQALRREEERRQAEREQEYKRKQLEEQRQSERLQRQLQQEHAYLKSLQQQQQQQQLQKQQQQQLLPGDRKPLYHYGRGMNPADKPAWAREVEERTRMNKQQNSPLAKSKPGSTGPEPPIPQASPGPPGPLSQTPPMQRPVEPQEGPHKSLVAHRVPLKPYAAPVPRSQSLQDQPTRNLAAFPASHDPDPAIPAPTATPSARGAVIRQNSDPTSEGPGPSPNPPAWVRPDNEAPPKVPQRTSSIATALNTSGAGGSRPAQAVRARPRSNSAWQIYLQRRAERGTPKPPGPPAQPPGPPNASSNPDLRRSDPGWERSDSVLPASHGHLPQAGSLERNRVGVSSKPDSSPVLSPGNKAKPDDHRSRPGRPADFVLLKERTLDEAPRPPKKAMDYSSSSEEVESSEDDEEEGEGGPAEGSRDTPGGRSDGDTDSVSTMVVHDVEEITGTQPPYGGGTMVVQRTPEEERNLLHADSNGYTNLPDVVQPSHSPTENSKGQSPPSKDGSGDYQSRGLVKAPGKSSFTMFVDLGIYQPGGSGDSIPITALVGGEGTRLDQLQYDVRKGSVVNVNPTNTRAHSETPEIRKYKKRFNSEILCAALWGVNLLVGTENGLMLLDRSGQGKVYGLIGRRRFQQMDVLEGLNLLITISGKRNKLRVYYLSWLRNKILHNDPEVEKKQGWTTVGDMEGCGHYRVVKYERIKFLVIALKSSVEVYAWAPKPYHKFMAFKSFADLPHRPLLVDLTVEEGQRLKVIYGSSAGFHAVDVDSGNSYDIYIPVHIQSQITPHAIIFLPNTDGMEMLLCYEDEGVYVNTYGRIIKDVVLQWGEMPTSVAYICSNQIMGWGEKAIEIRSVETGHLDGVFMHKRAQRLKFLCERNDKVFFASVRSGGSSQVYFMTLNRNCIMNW
Dual specificity mitogen-activated protein kinase kinase 1 (Homo sapiens), sequence (Q02750 whole entry): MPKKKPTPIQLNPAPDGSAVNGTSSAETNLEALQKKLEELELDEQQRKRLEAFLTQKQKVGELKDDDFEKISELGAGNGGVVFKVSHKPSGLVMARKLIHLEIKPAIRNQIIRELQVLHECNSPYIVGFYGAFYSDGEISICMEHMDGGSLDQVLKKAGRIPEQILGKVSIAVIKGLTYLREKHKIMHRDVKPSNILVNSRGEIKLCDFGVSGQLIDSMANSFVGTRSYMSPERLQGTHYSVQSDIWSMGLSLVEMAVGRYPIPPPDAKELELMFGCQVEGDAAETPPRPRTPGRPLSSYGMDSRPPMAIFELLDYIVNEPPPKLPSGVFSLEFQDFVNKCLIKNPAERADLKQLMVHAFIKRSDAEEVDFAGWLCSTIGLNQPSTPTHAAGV

| SMILES | inhibition [1] | inhibition [2] | inhibition [3] | inhibition [4] | inhibition [5] | inhibition [6] | inhibition [7] | inhibition [8] | inhibition [9] | inhibition [10] |
| --- | --- | --- | --- | --- | --- | --- | --- | --- | --- | --- |
| O=C(Nc1ccc(Oc2ccc3[nH]c(NC(=O)c4ccco4)nc3c2)cc1)Nc1cc(C(F)(F)F)ccc1F | 5.1% | 0.55% | 1.24% | 0.49% | -0.52% | -0.01% | 0.17% | -1.13% | -0.98% | 0.66% |
| NS(=O)(=O)c1cccc(Nc2cc(-c3ccc(F)cc3)n[nH]2)c1 | 69.9% | 5.05% | 3.82% | 14.6% | 59.5% | 8.09% | 16.1% | 7.41% | 13.4% | -0.02% |
| CN1CCN(C(=O)c2ccc(NC(=O)Nc3ccc(N(C)c4ccnc(Nc5ccc(CS(C)(=O)=O)cc5)n4)cc3)cc2)CC1 | 58.6% | 1.05% | 10.8% | 7.54% | 42.4% | 16.1% | 60.9% | 6.27% | 28.3% | 1.7% |
| Cc1ccc2c(c1)/C(=N/Nc1ccc(S(N)(=O)=O)cc1)C(=O)N2 | 72.3% | 0.13% | 1.05% | 16.2% | 61.8% | 16.4% | 65.9% | 11% | 55% | 0.66% |
| c1ccc(Cc2nc3ccc(Nc4ncnc5ccccc45)cc3[nH]2)cc1 | 10% | 2.72% | 2.98% | 4.23% | 9.55% | 4.48% | 8.56% | 5.09% | 8.29% | -0.58% |
| COc1cc(/C=N/Nc2ncnc3c2cnn3C(C)C)ccc1O | 21.4% | 2.16% | 1.21% | 6.6% | 19.1% | 1.8% | 7.78% | 1.29% | 8.02% | 0.35% |
| Cc1cc(-c2ccccn2)cc(C)c1/C=C/c1cncc(-c2nn[nH]n2)c1 | 13.5% | 3.04% | 4.93% | 2.69% | 9.19% | 3.88% | 8.04% | 3.7% | 7.75% | -1.78% |
| O=C1Nc2ccc(-c3cccnc3)cc2C1=Cc1cc(Br)c(O)c(Br)c1 | 91.6% | 4.59% | 5.62% | 45% | 81.6% | 9.98% | 39.6% | 10.3% | 37.3% | 9.93% |
| CN(C)C(=O)O[C@H]1CN[C@H](C#Cc2cc3ncnc(Nc4ccc(OCc5cccc(F)c5)c(Cl)c4)c3s2)C1 | 4.23% | 1.29% | 2.35% | 3.51% | 3.5% | 2.1% | 4.55% | 2.81% | 3% | -0.23% |
| Cc1ccc2c(-c3ccnc(Nc4cccc(C(F)(F)F)c4)n3)c(-c3ccccc3)nn2n1 | 46.8% | 5.35% | 7.59% | 8.79% | 38.2% | 3.51% | 7.31% | 5.68% | 6.69% | 0.2% |
| COc1cccc(-n2ncc3c(N/N=C/c4ccc(C)cc4)ncnc32)c1 | 21% | 4.05% | 3.78% | 7.18% | 16.1% | 5.34% | 13.2% | 6.16% | 11.4% | -1.81% |
| Cc1ccc(Nc2ccnc(Nc3cccc(C(N)=O)c3)n2)cc1O | 28.9% | 4.22% | 4.94% | 6.27% | 22% | 5.18% | 12.2% | 4.59% | 10.1% | 0.27% |
| Oc1cccc(-c2nc(-c3ccccc3)[nH]c2-c2ccncc2)c1 | 11.6% | 5.08% | 4.94% | 5.57% | 8.96% | 5.39% | 8.96% | 5.44% | 7.6% | 0.83% |
| NS(=O)(=O)c1ccc(NC=C2C(=O)Nc3ccc4ncsc4c32)cc1 | 79% | 17.5% | 68.3% | 62.9% | 78.9% | 74.5% | 80.4% | 73.1% | 78.2% | 62.1% |
| Cc1cc(O)cc(C)c1/C=C/c1cncc(C(=O)N(C)C)c1 | 12.6% | 2.74% | 2.6% | 6.61% | 11.7% | 3.39% | 3.11% | 3.57% | 2.26% | 0.08% |
| CCS(=O)(=O)c1ccc(OC)c(Nc2ncc(-c3cccc(OC)c3)o2)c1 | 25.9% | 2.58% | 3.57% | 5.68% | 16.8% | 6.63% | 10.6% | 6.69% | 7.22% | -1.42% |
| C[C@@H](Oc1cc(-n2cnc3ccc(OC[C@@H](O)CO)cc32)sc1C(N)=O)c1ccccc1Cl | 4.28% | -0.54% | 0.3% | -1.25% | 2.89% | 3.22% | 34.1% | 2.75% | 25.7% | -0.27% |

| SMILES | inhibition [1] | inhibition [2] | inhibition [3] | inhibition [4] | inhibition [5] | inhibition [6] | inhibition [7] | inhibition [8] | inhibition [9] | inhibition [10] |
| --- | --- | --- | --- | --- | --- | --- | --- | --- | --- | --- |
| Cc1ccc(C(=O)NC2CC2)cc1-c1ccc2[nH]ncc2c1 | -0.85% | -3.43% | -3.98% | -4.28% | -1.78% | -2.09% | 1.26% | -4.71% | -2.04% | -0.05% |
| N#Cc1c(NC(=O)c2ccccc2F)sc2c1CCCC2 | -0.82% | 0.34% | -0.71% | -1.75% | -2.13% | -0.37% | 3.02% | -3.35% | 1.41% | -0.08% |
| CCCN1CCCC(c2ccc(Nc3nc(Nc4cc(F)ccc4C(N)=O)c4cc[nH]c4n3)c(OC)c2)C1 (stereo not given) | 80.8% | 9.59% | 33.4% | 28.3% | 71.7% | 10.2% | 41% | 6.09% | 10.6% | -1.66% |
| N#Cc1cccc(Nc2nccc(-c3cnn4ncccc34)n2)c1 | 64.3% | 19.5% | 63% | 16.6% | 53.4% | 8.96% | 27.6% | 7.72% | 24.4% | -0.39% |
| COc1ccc2ncnc(Nc3ccc(OCc4ccccc4)cc3)c2c1 | 7.18% | 3.95% | 2.41% | 3.65% | 4.24% | 1.92% | 4.04% | 1.62% | 3.92% | -1.91% |
| CN(C)c1cc2c(Nc3ccc4c(cnn4Cc4ccccc4)c3)ncnc2cn1 | 6.51% | 3.44% | 2.77% | 3.28% | 4.78% | 3.03% | 1.68% | 4.54% | 2.67% | -1.9% |
| COC(=O)c1cncc(/C=C/c2c(C)cc(O)cc2C)c1 | 18.8% | 4.72% | 4.21% | 5.24% | 14.9% | 7.04% | 9.84% | 7.02% | 9.92% | -1.08% |
| CC(C)c1ccc(Nc2nccc(-c3cnn4ncccc34)n2)cc1 | 18.7% | 2.79% | 9.57% | 3.97% | 14.6% | 4.71% | 20.1% | 5.07% | 18.6% | 0.23% |
| NS(=O)(=O)c1cccc(-c2cc3ccncc3cc2OCc2ccccc2)c1 | 11.1% | 5.91% | 5.86% | 7.3% | 13.4% | 8% | 11.9% | 7.94% | 11% | -2.99% |
| CN(c1ccc(NC(=O)Nc2ccc(OC(F)(F)F)cc2)cc1)c1ccnc(Nc2cccc(S(N)(=O)=O)c2)n1 | 85.1% | 3.84% | 13.7% | 24.3% | 80.3% | 2.75% | 9.45% | 4.46% | 6.49% | -1.04% |
| c1ccc(Nc2ncc(-c3ccccc3)o2)cc1 | 25.9% | 5.07% | 4.19% | 6.17% | 19% | 2.36% | 4.87% | 4.89% | 6.36% | -1.38% |
| COc1cc2ncn(-c3cc(OCc4ccccc4S(C)(=O)=O)c(C#N)s3)c2cc1OC | 90.5% | 3.78% | 7.23% | 43.7% | 83.5% | 22.3% | 66.4% | 17.3% | 51.5% | -1.33% |
| CS(=O)(=O)CCNCc1nc(-c2ccc3ncnc(Nc4ccc(OCc5cccc(C(F)(F)F)c5)cc4)c3c2)cs1 | 3.34% | 1.13% | 0.13% | 2.9% | 4.39% | 3.31% | 6.13% | 4.17% | 6.28% | -0.02% |
| COc1cc2ncnc(Nc3ccc(C)c(O)c3)c2cc1OC | 21.4% | 6.11% | 5.54% | 9.75% | 18% | 5.24% | 9.47% | 5.84% | 8.26% | -1.09% |
| Nc1nccc(-c2c(-c3ccc(F)cc3)ncn2CCCN2CCOCC2)n1 | 8.06% | 5.23% | 4.45% | 5.84% | 7.98% | 3.71% | 5.25% | 4.5% | 5.71% | -0.66% |
| NS(=O)(=O)c1ccc(N/N=C2\C(=O)Nc3ccc(Cl)cc32)cc1 | 75.5% | 5.27% | 5.11% | 18.5% | 65.7% | 21.2% | 67.5% | 16.8% | 56.9% | 1.38% |
